Assay results from PubChem BioAssay (EPA / NIEHS).
Calls of active or inactive are those of the source. Rule for the calls: active = hit-call score of the fitted dose curve at least 0.9, where 1 is the maximum; inactive = score below 0.9.

What was measured:
Details in all cases: mRNA level, 48 h; actives raise or lower the signal
[1] = read-out: ATP-citrate lyase (ACLY), ACLY (gene 47); experiment: LTEA_HepaRG_ACLY: Life Technologies and Expression Analysis (LTEA) Assay for ATP-citrate lyase (ACLY) using HepaRG (AID 2283466)
Method in brief: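 Differentiated human HepaRG cells in serum-free induction medium exposed 48 h, in duplicate, to eight half-log concentrations from 100 uM top in 0.5% DMSO; ACLY mRNA measured by qRT-PCR, normalized to ACTB, GAPDH, POLR2A, fitted bidirectionally versus DMSO.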

[2] = read-out: Peroxisomal acyl-coenzyme A oxidase 1 (ACOX1) gene, ACOX1 (gene 51); experiment: LTEA_HepaRG_ACOX1: Life Technologies and Expression Analysis (LTEA) Assay for Peroxisomal acyl-coenzyme A oxidase 1 (ACOX1) gene using HepaRG (AID 2283467)
Method in brief: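 Differentiated human HepaRG cells were exposed in duplicate for 48 h in serum-free induction medium to eight half-log concentrations up to 100 uM in 0.5% DMSO. ACOX1 mRNA was then quantified by TaqMan qRT-PCR, normalized to ACTB, GAPDH and POLR2A.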

[3] = read-out: Alkaline Phosphatase, Placental (ALPP) gene, ALPP (gene 250); experiment: LTEA_HepaRG_ALPP: Life Technologies and Expression Analysis (LTEA) Assay for Alkaline Phosphatase, Placental (ALPP) gene using HepaRG (AID 2283468)
Method in brief: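 Differentiated human HepaRG cells were plated and cultured 48 h, then exposed in duplicate for 48 h in serum-free induction medium to eight half-log concentrations from 100 uM in 0.5% DMSO. ALPP mRNA was measured by TaqMan qRT-PCR, normalized to ACTB, GAPDH, POLR2A.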

[4] = read-out: Bcl-2 (BAD) gene, BAD (gene 572); experiment: LTEA_HepaRG_BAD: Life Technologies and Expression Analysis (LTEA) Assay for Bcl-2 (BAD) gene using HepaRG (AID 2283469)
Method in brief: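 Differentiated human HepaRG cells in serum-free induction medium were exposed in duplicate for 48 h to eight concentrations (top 100 uM, half-log steps, 0.5% DMSO). BAD mRNA was quantified by qRT-PCR normalised to ACTB, GAPDH and POLR2A, with bidirectional fitting versus DMSO.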

[5] = read-out: Bcl-2 (BAX) gene, BAX (gene 581); experiment: LTEA_HepaRG_BAX: Life Technologies and Expression Analysis (LTEA) Assay for Bcl-2 (BAX) gene using HepaRG (AID 2283470)
Method in brief: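 Concentration-response endpoint fitted in both directions relative to 0.5% DMSO vehicle. Human HepaRG cultures receive test chemicals for 48 h at up to 100 uM; BAX mRNA is quantified by qRT-PCR against housekeeping genes.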

[6] = read-out: adenosine kinase (ADK) gene, ADK (gene 132); experiment: LTEA_HepaRG_ADK: Life Technologies and Expression Analysis (LTEA) Assay for adenosine kinase (ADK) gene using HepaRG (AID 2283471)
Method in brief: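 HepaRG (human liver), 48 h chemical exposure, 8-pt half-log series, top 100 uM, 0.5% DMSO vehicle. Readout: ADK mRNA by qRT-PCR vs housekeeping genes; bidirectional curve fit relative to DMSO baseline.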

[7] = read-out: Alpha-fetoprotein (AFP) gene, AFP (gene 174); experiment: LTEA_HepaRG_AFP: Life Technologies and Expression Analysis (LTEA) Assay for Alpha-fetoprotein (AFP) gene using HepaRG (AID 2283472)
Method in brief: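 After a 48 h plating period, cells are moved to serum-free induction medium and dosed in duplicate (100 uM maximum, half-log dilutions, 0.5% DMSO) for another 48 h. Total RNA goes to TaqMan qRT-PCR; AFP signal is housekeeping-normalized.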

[8] = read-out: Apolipoprotein A-V (APOA5) gene, APOA5 (gene 116519); experiment: LTEA_HepaRG_APOA5: Life Technologies and Expression Analysis (LTEA) Assay for Apolipoprotein A-V (APOA5) gene using HepaRG (AID 2283474)
Method in brief: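 Differentiated human HepaRG cells were exposed in duplicate for 48 h to eight half-log concentrations from 100 uM in 0.5% DMSO. APOA5 mRNA was quantified by TaqMan qRT-PCR, normalized to ACTB, GAPDH and POLR2A, and fitted bidirectionally against DMSO.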

[9] = read-out: Apoptosis regulator Bcl-2 (Homo sapiens) (UniProt P10415); experiment: LTEA_HepaRG_BCL2: Life Technologies and Expression Analysis (LTEA) Assay for Bcl-2 gene using HepaRG (AID 2283475)
Method in brief: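 Expression change of BCL2 mRNA in HepaRG after 48 h dosing, quantified by TaqMan qRT-PCR against three endogenous controls. Concentration-response used eight points up to 100 uM, vehicle 0.5% DMSO.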

BCL2L11 (gene 10018) = experiment: LTEA_HepaRG_BCL2L11: Life Technologies and Expression Analysis (LTEA) Assay for Bcl-2 (BCL2L11) gene using HepaRG (AID 2283473)
Method in brief: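 Differentiated human HepaRG cells in serum-free induction medium were exposed in duplicate for 48 h to eight concentrations (top 100 uM, half-log steps, 0.5% DMSO). BCL2L11 mRNA was quantified by TaqMan qRT-PCR, normalized to ACTB/GAPDH/POLR2A, bidirectional fit versus DMSO.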

Measured: AC50

Sequence of Apoptosis regulator Bcl-2 (Homo sapiens) (P10415 whole entry, looked up): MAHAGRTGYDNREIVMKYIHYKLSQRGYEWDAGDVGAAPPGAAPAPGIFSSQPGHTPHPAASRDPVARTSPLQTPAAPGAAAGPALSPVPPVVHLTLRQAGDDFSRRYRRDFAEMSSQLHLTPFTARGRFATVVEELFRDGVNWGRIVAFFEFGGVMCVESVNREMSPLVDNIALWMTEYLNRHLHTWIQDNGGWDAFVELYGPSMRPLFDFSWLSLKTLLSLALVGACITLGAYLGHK

Cc1ccc([N+](=O)[O-])cc1
not listed: BCL2L11 (gene 10018)
inactive: all other assays above

O=C(Oc1ccc(Br)cc1)N1CCN2CCC1CC2
active: [1] 73.5 µM
not listed: BCL2L11 (gene 10018)
inactive: all other assays above

CN(C)c1ccc(C(=O)c2ccc(N(C)C)cc2)cc1
active: [3] 3.13 µM | [7] 50 µM | [9] 8.06 µM
not listed: [8] | BCL2L11 (gene 10018)
inactive: all other assays above

ClC1=C(Cl)[C@]2(Cl)[C@H]3[C@H]([C@@H]4C=C[C@H]3C4)[C@@]1(Cl)C2(Cl)Cl
active: [7] 50 µM
not listed: BCL2L11 (gene 10018)
inactive: all other assays above

Nc1ccc(Cc2ccc(N)cc2)cc1
not listed: [8] | BCL2L11 (gene 10018)
inactive: all other assays above

O=[N+]([O-])C(Br)(CO)CO
not listed: BCL2L11 (gene 10018)
inactive: all other assays above

CCC[CH2][Sn]([Cl])([CH2]CCC)[CH2]CCC
active: [2] 3.11 µM | [3] 3.79 µM | [5] 1.72 µM | [7] 0.59 µM | [8] 2.03 µM
inactive: [1] | [4] | [6]

CCCCC(CC)COC(=O)c1ccc(C(=O)OCC(CC)CCCC)c(C(=O)OCC(CC)CCCC)c1 (configuration not stated)
not listed: BCL2L11 (gene 10018)
inactive: all other assays above

O=[N+]([O-])c1ccc(Oc2ccc(Cl)cc2Cl)cc1
active: [7] 66.9 µM
not listed: [3] | [9]
inactive: all other assays above

Clc1ccc(C(c2ccc(Cl)cc2)C(Cl)(Cl)Cl)cc1
active: [7] 50 µM | [8] 50 µM | [9] 50 µM
not listed: BCL2L11 (gene 10018)
inactive: all other assays above

Nc1cc(Cl)cc(C(=O)O)c1Cl
not listed: [7] | [8] | BCL2L11 (gene 10018)
inactive: all other assays above

CCN(CC)N=O
not listed: BCL2L11 (gene 10018)
inactive: all other assays above

C1=Cc2cccc3cccc1c23
not listed: [9] | BCL2L11 (gene 10018)
inactive: all other assays above

CCCCCCCCOC(=O)c1ccc(C(=O)OCCCCCCCC)c(C(=O)OCCCCCCCC)c1
not listed: [9] | BCL2L11 (gene 10018)
inactive: all other assays above

CCC(C)c1ccc(O)cc1 (configuration not stated)
not listed: [8] | BCL2L11 (gene 10018)
inactive: all other assays above

CCOc1cccc(C2(N3CCN(c4ccccc4)CC3)CCC(C)CC2)c1 (configuration not stated)
not listed: [8] | BCL2L11 (gene 10018)
inactive: all other assays above

C[N+](C)(C)CC1CO1 (configuration not stated)
not listed: [8] | BCL2L11 (gene 10018)
inactive: all other assays above

CC(C)N(Cc1ccccc1)C(=O)C(C)(C)C
not listed: [8] | BCL2L11 (gene 10018)
inactive: all other assays above

O=C(N[C@H](c1ccccc1)[C@@H]1CN2CCC1CC2)c1c(Cl)ccc(C(F)(F)F)c1Cl
inactive: [4] | [9]
active: [1] 78.7 µM | [2] 70.3 µM | [3] 11.8 µM | [5] 75.3 µM | [6] 58 µM | [7] 22.8 µM | [8] 72.6 µM

Cc1cccc(N)c1N
active: [2] 50 µM | [7] 81.5 µM | [8] 37.6 µM
not listed: BCL2L11 (gene 10018)
inactive: all other assays above

CN(C)[C@@H]1C(=O)C(C(N)=O)=C(O)[C@@]2(O)C(=O)C3=C(O)c4c(O)cccc4[C@@](C)(O)[C@H]3C[C@@H]12
not listed: BCL2L11 (gene 10018)
inactive: all other assays above
